# Test results from PubChem BioAssay AID743316 (Broad Institute, 2014).
# Potency and affinity values are given separately. The source made the active and inactive calls. Where a call stands in place of a potency, no number is given. No rule for the calls is given here.
# Settings: HEK293 cytotoxicity, plate reader; series mostly up to 26 µM
row,SMILES,outcome
1,Cc1ccccc1OCCn1cnc2ccccc21,inactive
2,Cc1cccc(OCCn2c(=S)[nH]c3ccccc32)c1,inactive
3,COc1cccc(OCCn2cnc3ccccc32)c1,inactive
4,CC(C)Oc1ccc(OCCn2c(=S)[nH]c3ccccc32)cc1,inactive
5,CSc1nc2ccccc2n1CCOc1cc(C)ccc1C(C)C,inactive
6,Clc1ccc(OCCn2cnc3ccccc32)cc1,inactive
7,CCCc1nc2ccccc2n1CCOc1ccccc1,inactive
8,Cc1ccc2c(c1)[nH]c(=S)n2CCOc1ccccc1,inactive
9,CCc1nc2ccccc2n1CCOc1ccccc1,inactive
10,Cc1ccc(OCCn2cnc3ccccc32)c(C)c1,inactive
11,COc1ccc(OCCn2cnc3ccccc32)cc1,inactive
12,Cc1cccc(OCCn2cnc3ccccc32)c1,inactive
13,Cc1ccc(OCCn2cnc3cc(C)c(C)cc32)cc1,inactive
14,Cc1cc2ncn(CCOc3ccccc3)c2cc1C,inactive
15,CS(=O)(=O)c1ccc(OCCn2cnc3ccccc32)cc1,inactive
16,Cc1cccc(OCCn2c(=S)[nH]c3c(F)cccc32)c1,inactive

row,SMILES,outcome
1,COc1ccccc1OCCn1c(=S)[nH]c2ccccc21,inactive
2,Cc1ccc(C(C)C)c(OCCn2c(=S)[nH]c3ccccc32)c1,inactive
3,FC(F)(F)c1cccc(OCCn2cnc3ccccc32)c1,inactive
4,CCSc1nc2ccccc2n1CCOc1ccccc1,inactive
5,OCc1nc2ccccc2n1CCOc1ccccc1,inactive
6,S=c1[nH]c2cccc(Cl)c2n1CCOc1ccccc1,inactive
7,CSc1nc2ccccc2n1CCOc1ccc(C)cc1,inactive
8,CCCCc1nc2ccccc2n1CCOc1ccccc1,inactive
9,Fc1ccc2c(c1)[nH]c(=S)n2CCOc1ccccc1,inactive
10,CC(C)Oc1ccc(OCCn2cnc3ccccc32)cc1,inactive
11,O=S(=O)(c1ccc(OCCn2cnc3ccccc32)cc1)N1CCOCC1,inactive
12,Fc1ccc(OCCn2c(=S)[nH]c3ccccc32)cc1,inactive
13,Clc1ccc(OCCn2cnc3ccccc32)c(Cl)c1,inactive
14,Clc1ccccc1OCCn1cnc2ccccc21,inactive
15,Fc1cccc2c1[nH]c(=S)n2CCOc1ccccc1,inactive
